Measured values: the supplement of paper PMC11732987, “Enantioselective OTUD7B fragment discovery through chemoproteomics screening and high-throughput optimisation” (Communications Chemistry, 2025)
Unmarked numbers belong to inactive results.

Legend:
Assay in all cases: log2 ratio of Biotin-Ahx-Ub-VS probe labelling (fragment/DMSO); higher = less target engagement (more negative = stronger competition), active = hit call of the paper (q ≤ 0.05, log2 ratio ≤ -1)
Settings in all cases: compound concentration: 200 uM; treatment time: 3 h
[1] = compound: CC(C)CN(C1CC1)C(=O)CCl
Outline: (§1)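 Values give the average log2 ratio of fragment to vehicle, assessed by unpaired t-test on global-median-normalised Spectronaut label-free quantities. Proteins needed ≥2 unique peptides. HEK293T lysate (495 µg per sample) was treated in triplicate with fragment at 200 µM or vehicle for 3 h and then with Biotin-Ahx-Ub-VS at 0.5 µM final for 1 h. Labelled DUBs were NeutrAvidin-enriched, digested and run by diaPASEF LC-MS/MS.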

[2] = compound: CC(NC(=O)CCl)c1cccs1
Outline: as §1

[3] = compound: CC1CCCCC1NC(=O)CCl
Outline: as §1

[4] = compound: CC1CCCCN1C(=O)CCl
Outline: as §1

[5] = compound: CC1CN(CC(C)O1)C(=O)CCl
Outline: as §1

[6] = compound: CN(C1CCCCC1)C(=O)CCl
Outline: as §1

[7] = compound: Cc1cc(NC(=O)CCl)no1
Outline: as §1

[8] = compound: Cc1cccc(NC(=O)CCl)c1
Outline: as §1

[9] = compound: Cc1nc(NC(=O)CCl)sc1C
Outline: as §1

[10] = compound: Cc1nnc(NC(=O)CCl)s1
Outline: as §1

[11] = compound: Cl.Cc1ncsc1CNC(=O)CCl
Outline: as §1

[12] = compound: ClCC(=O)N1CCCCCCC1
Outline: as §1

[13] = compound: ClCC(=O)NC1(CCCC1)C#N
Outline: as §1

[14] = compound: ClCC(=O)NCC1CCC1
Outline: as §1

[15] = compound: ClCC(=O)NCC1CCCO1
Outline: as §1

[16] = compound: ClCC(=O)NCc1ccco1
Outline: as §1

[17] = compound: ClCC(=O)Nc1cccc(Cl)c1
Outline: as §1

[18] = compound: ClCC(=O)NC(C1CC1)C1CC1
Outline: as §1

Sequence of UniProt Q5T2D3 (Q5T2D3 whole entry): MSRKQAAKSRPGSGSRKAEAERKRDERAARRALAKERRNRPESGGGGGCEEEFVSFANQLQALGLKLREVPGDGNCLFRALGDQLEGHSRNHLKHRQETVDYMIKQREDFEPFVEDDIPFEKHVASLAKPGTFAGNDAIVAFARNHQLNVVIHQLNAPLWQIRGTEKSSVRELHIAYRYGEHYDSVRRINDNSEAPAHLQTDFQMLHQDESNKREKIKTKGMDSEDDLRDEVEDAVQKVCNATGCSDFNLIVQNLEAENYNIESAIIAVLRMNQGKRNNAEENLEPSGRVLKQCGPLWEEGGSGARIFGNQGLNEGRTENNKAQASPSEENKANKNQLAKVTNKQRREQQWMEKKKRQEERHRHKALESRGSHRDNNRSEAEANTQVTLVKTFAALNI
Sequence of UniProt P09936 (P09936 whole entry, looked up): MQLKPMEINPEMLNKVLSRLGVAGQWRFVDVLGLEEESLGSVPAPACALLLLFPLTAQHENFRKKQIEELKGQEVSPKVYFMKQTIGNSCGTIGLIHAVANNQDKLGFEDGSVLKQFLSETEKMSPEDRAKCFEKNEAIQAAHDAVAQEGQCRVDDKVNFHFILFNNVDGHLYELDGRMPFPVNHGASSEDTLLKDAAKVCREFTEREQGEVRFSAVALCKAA
Sequence of UniProt P40818 (P40818 whole entry): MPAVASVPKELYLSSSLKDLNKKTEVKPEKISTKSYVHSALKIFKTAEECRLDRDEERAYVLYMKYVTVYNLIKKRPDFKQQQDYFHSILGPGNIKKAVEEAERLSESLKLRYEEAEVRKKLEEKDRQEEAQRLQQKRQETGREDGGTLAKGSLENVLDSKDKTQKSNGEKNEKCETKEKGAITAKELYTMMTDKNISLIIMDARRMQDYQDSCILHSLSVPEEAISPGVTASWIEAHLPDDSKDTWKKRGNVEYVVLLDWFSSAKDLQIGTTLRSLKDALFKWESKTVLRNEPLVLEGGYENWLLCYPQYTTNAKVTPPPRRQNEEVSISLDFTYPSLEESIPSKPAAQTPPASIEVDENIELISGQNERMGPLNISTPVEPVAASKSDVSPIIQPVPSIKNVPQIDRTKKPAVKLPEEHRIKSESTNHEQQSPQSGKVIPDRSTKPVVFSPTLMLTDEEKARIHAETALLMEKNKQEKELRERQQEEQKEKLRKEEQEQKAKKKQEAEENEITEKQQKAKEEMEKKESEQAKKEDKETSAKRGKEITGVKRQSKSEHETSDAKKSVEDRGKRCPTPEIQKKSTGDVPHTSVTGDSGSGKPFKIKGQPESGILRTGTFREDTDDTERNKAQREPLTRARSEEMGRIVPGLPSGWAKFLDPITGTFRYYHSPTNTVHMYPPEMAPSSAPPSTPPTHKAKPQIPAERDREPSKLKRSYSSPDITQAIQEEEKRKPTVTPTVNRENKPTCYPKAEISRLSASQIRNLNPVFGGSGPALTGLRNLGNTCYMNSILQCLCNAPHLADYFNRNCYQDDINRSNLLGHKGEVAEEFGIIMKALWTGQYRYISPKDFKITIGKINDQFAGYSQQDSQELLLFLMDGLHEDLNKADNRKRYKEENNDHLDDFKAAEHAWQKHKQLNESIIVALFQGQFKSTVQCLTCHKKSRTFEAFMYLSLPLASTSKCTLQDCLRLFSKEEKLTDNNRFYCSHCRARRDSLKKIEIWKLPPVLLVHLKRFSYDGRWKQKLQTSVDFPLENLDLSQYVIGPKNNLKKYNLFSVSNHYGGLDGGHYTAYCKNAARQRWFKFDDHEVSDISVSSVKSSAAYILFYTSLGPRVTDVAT
Sequence of UniProt Q9P2H5 (Q9P2H5 whole entry): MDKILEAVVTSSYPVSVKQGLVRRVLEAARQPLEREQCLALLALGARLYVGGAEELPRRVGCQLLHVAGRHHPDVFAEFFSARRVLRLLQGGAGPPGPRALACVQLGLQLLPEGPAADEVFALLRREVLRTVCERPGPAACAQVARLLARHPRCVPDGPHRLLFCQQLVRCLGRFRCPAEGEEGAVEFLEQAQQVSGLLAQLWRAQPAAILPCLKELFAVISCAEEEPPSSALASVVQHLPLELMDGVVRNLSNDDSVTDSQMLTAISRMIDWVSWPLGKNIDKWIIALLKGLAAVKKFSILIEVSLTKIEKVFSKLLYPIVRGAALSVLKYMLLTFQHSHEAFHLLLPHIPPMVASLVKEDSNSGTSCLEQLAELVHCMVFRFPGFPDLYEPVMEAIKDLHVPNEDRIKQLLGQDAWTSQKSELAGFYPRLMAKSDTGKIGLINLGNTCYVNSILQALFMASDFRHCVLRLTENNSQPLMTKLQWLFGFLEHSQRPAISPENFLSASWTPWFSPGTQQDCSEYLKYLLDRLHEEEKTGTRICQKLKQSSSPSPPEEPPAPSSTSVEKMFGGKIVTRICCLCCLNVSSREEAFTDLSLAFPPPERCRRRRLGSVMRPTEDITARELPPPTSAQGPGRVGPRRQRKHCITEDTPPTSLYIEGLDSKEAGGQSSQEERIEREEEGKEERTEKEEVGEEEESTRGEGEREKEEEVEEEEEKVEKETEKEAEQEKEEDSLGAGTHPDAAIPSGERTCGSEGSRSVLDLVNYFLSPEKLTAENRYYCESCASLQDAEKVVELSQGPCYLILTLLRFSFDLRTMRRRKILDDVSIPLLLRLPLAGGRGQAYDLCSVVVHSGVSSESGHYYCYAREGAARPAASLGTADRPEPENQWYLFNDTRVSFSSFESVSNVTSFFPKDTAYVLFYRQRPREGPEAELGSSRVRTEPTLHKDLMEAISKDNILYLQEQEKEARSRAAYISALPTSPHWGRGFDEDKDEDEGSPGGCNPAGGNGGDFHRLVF
Sequence of UniProt O00487 (O00487 whole entry): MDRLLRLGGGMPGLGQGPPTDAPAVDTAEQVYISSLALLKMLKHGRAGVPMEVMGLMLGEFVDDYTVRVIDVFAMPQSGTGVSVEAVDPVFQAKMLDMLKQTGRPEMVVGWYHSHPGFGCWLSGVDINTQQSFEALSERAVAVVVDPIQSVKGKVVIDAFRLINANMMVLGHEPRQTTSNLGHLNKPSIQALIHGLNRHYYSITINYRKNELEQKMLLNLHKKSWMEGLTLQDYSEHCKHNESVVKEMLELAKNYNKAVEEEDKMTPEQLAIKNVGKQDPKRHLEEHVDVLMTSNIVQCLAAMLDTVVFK
Sequence of UniProt P62068 (P62068 whole entry): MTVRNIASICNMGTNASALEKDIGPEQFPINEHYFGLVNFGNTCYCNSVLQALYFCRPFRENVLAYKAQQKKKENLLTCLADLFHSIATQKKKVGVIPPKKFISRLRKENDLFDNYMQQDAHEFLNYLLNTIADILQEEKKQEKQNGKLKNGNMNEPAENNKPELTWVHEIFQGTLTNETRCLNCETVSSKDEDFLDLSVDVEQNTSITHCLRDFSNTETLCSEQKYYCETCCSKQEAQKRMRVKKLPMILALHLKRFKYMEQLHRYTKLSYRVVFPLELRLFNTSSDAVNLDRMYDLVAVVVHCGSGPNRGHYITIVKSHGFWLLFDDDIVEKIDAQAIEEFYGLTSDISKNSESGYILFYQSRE
Sequence of UniProt O94966 (O94966 whole entry): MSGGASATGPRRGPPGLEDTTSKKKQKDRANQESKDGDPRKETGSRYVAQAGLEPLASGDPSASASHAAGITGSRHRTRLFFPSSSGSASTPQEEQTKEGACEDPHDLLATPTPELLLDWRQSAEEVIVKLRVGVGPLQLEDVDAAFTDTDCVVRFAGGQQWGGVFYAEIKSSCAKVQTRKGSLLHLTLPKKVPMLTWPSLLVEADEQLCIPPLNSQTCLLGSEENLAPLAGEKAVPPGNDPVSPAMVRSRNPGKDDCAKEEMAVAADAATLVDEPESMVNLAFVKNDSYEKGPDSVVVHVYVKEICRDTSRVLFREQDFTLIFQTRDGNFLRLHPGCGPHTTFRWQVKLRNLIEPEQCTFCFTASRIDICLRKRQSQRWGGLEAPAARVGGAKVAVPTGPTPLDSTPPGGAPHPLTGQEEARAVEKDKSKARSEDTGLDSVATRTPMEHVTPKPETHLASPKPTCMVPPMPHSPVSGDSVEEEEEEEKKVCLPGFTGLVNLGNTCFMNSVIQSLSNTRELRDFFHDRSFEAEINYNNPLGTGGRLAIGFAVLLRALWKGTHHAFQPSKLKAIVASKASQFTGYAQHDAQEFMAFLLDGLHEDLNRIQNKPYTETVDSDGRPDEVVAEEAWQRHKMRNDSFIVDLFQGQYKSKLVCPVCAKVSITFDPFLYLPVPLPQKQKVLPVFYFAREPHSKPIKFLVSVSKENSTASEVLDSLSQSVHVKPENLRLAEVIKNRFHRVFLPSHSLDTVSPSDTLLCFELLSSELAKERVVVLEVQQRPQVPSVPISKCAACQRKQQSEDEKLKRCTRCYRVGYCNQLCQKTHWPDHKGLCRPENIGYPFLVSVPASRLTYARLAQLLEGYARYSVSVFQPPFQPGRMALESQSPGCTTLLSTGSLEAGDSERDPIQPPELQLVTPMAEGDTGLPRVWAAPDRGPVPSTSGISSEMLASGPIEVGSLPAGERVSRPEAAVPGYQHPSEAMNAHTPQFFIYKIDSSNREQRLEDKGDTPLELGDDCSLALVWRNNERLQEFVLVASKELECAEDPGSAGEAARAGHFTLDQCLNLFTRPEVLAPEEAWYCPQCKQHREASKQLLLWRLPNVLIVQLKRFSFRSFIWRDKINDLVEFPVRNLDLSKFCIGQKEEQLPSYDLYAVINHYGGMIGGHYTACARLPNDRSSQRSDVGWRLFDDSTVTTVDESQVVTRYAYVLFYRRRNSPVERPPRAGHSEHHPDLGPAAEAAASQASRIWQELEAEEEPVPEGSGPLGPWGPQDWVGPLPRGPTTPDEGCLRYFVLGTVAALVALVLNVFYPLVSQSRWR

Row | Target | log2 ratio of Biotin-Ahx-Ub-VS probe labelling [1] | log2 ratio of Biotin-Ahx-Ub-VS probe labelling [2] | log2 ratio of Biotin-Ahx-Ub-VS probe labelling [3] | log2 ratio of Biotin-Ahx-Ub-VS probe labelling [4] | log2 ratio of Biotin-Ahx-Ub-VS probe labelling [5] | log2 ratio of Biotin-Ahx-Ub-VS probe labelling [6] | log2 ratio of Biotin-Ahx-Ub-VS probe labelling [7] | log2 ratio of Biotin-Ahx-Ub-VS probe labelling [8] | log2 ratio of Biotin-Ahx-Ub-VS probe labelling [9] | log2 ratio of Biotin-Ahx-Ub-VS probe labelling [10] | log2 ratio of Biotin-Ahx-Ub-VS probe labelling [11] | log2 ratio of Biotin-Ahx-Ub-VS probe labelling [12] | log2 ratio of Biotin-Ahx-Ub-VS probe labelling [13] | log2 ratio of Biotin-Ahx-Ub-VS probe labelling [14] | log2 ratio of Biotin-Ahx-Ub-VS probe labelling [15] | log2 ratio of Biotin-Ahx-Ub-VS probe labelling [16] | log2 ratio of Biotin-Ahx-Ub-VS probe labelling [17] | log2 ratio of Biotin-Ahx-Ub-VS probe labelling [18]
1 | UniProt Q5T2D3 | 0.0213 | -0.301 | -0.208 | -0.128 | -0.269 | -0.159 | -0.226 | -0.0544 | -0.17 | -0.141 | -0.0477 | -0.0257 | -0.314 | -0.239 | -0.00242 | -0.0389 | -0.998 | –
2 | USP16 (UniProt Q9Y5T5) | -0.505 | -0.513 | 0.199 | -0.203 | -0.306 | -0.171 | -0.735 | -0.611 | -0.0917 | -0.476 | 0.128 | -0.675 | -0.0851 | -0.131 | -0.506 | -0.128 | -0.24 | –
3 | USP28 (UniProt Q96RU2) | -0.207 | -0.568 | -0.669 | -0.421 | -0.575 | -0.419 | -0.987 | -0.664 | -0.857 | -0.957 | -0.256 | -0.28 | -0.611 | -0.427 | -0.11 | -0.47 | -1.44 (active) | –
4 | PRPF8 (UniProt Q6P2Q9) | 0.0577 | -0.0808 | -0.0383 | -0.109 | -0.0419 | -0.249 | 0.147 | 0.15 | 0.137 | 0.0499 | -0.0129 | 0.139 | -0.152 | -0.103 | 0.164 | -0.228 | 0.0652 | –
5 | USP22 (UniProt Q9UPT9) | 0.0555 | 0.184 | -0.0563 | 0.000369 | 0.0274 | 0.0658 | -0.433 | -0.357 | -0.117 | 0.0632 | 0.00275 | -0.145 | 0.0376 | 0.219 | -0.0487 | 0.0686 | -0.655 | –
6 | UCHL5 (UniProt Q9Y5K5) | -0.0257 | -0.148 | -0.168 | -0.283 | -0.314 | -0.249 | 0.0718 | -0.0463 | -0.292 | -0.0414 | -0.0581 | -0.0659 | -0.42 | -0.292 | -0.0635 | -0.29 | -1.02 (active) | -0.00772
7 | VCPIP1 (UniProt Q96JH7) | -0.221 | -1.63 (active) | -0.946 | -0.492 | -0.305 | -0.056 | -1.46 (active) | -1.21 (active) | -0.628 | -0.412 | -1.34 (active) | -0.205 | -0.518 | -0.707 | -0.226 | -0.695 | -2.08 (active) | –
8 | OTUD7B (UniProt Q6GQQ9) | 0.0222 | -1.59 (active) | -1.86 (active) | -0.521 | -0.504 | -0.33 | -1.28 (active) | -0.708 | -0.151 | -0.187 | -0.43 | -0.18 | -1.84 (active) | -1.31 (active) | -0.129 | -0.96 | -1.56 (active) | –
9 | USP8 (UniProt P40818) | 0.058 | -0.288 | -0.13 | -0.147 | -0.531 | -0.314 | -0.16 | -0.0703 | -0.125 | -0.197 | -0.245 | -0.233 | -0.572 | -0.442 | 0.167 | -0.538 | -0.963 | –
10 | UCHL1 (UniProt P09936) | -1.13 (active) | -1.4 (active) | -1.18 (active) | -1.34 (active) | -1.75 (active) | -1.52 (active) | -1.21 (active) | -1.8 (active) | -1.21 (active) | -1.48 (active) | -0.693 | -1.43 (active) | -2.07 (active) | -1.66 (active) | -1.22 (active) | -1.39 (active) | -2.02 (active) | –
11 | UniProt O00487 | -0.123 | -0.134 | -0.0855 | -0.115 | -0.19 | -0.0571 | 0.0118 | -0.116 | -0.0519 | -0.139 | 0.0936 | -0.0818 | -0.263 | -0.192 | -0.162 | -0.0244 | -0.0223 | –
12 | UniProt Q9P2H5 | -0.166 | -0.204 | 0.0516 | -0.0828 | -0.259 | -0.335 | 0.0945 | -0.217 | -0.0782 | -0.183 | -0.0813 | -0.0714 | -0.237 | -0.322 | -0.138 | -0.105 | -0.631 | –
13 | FAM105A (UniProt Q9NUU6) | 0.277 | 0.257 | 0.116 | 0.0605 | 0.177 | 0.232 | -0.696 | 0.176 | 0.144 | 0.133 | -0.00706 | -0.0484 | 0.105 | 0.185 | -0.0373 | 0.0935 | 0.0436 | –
14 | COPS5 (UniProt Q92905) | -0.228 | 0.105 | -0.102 | -0.0488 | -0.0269 | 0.0396 | -0.141 | -0.303 | -0.00505 | -0.0303 | 0.0391 | 0.0347 | 0.203 | 0.0382 | 0.0301 | 0.0105 | 0.27 | –
15 | USP19 (UniProt O94966) | 0.00416 | -0.0254 | -0.108 | -0.341 | -0.267 | -0.381 | -0.558 | -0.285 | -0.171 | -0.607 | 0.00124 | -0.175 | -0.0817 | 0.0408 | 0.0949 | -0.207 | -0.681 | –
16 | ATXN3 (UniProt P54252) | -0.0377 | 0.0273 | -0.0841 | -0.487 | -0.327 | -0.303 | -0.0822 | -0.171 | -0.116 | -0.268 | -0.254 | -0.156 | -0.305 | -0.206 | -0.0451 | -0.0869 | -1.02 (active) | –
17 | USP46 (UniProt P62068) | -0.0299 | -0.0303 | 0.206 | -0.116 | -0.0331 | -0.248 | -0.103 | -0.0865 | -0.0696 | -0.323 | 0.0828 | -0.198 | 0.0653 | 0.0564 | 0.118 | 0.0832 | -0.509 | –
18 | USP9X (UniProt Q93008) | -0.0684 | -0.269 | -0.142 | -0.264 | -0.347 | -0.336 | -0.0452 | -0.0218 | -0.239 | -0.36 | -0.111 | 0.0487 | -0.264 | -0.191 | -0.0136 | -0.446 | -0.734 | –
